The nature of this assay: growth inhibition of WT strain, primary screen, mitochondrial fusion inhibitor project, WT and mutant strains, chemical genetic (AID 1362). The following applies: mitochondrial fusion phenotypic screen, at 10 µM.
Setting [1] is: WT strain, growth inhibition, stronger effect = higher value.

Hit rate of the full screen: of about 190,000 compounds, about 4,000 (2.1%) were called active. Cut-off read from the data, not from the text of the source: active = inhibition above about 58%; inactive = the rest, inconclusive results apart; tested in S. cerevisiae. What follows is part of a selection rich in actives, with near analogues and random picks from the rest.

The results in this text go back to PubChem BioAssay AID1362 (SRMLSC, 2008).

A word on the inhibition: it is the drop in the measured response relative to a control, in per cent.

Consider `O=C(Nc1ccc2ccccc2c1)Nc1ccc2snnc2c1`, for which the inhibition by setting is: under setting [1], 88.1% (active); (mutant strain inhibition) 77.8%.
For `O=C(NCc1ccccc1Cl)C1CCCO1` (stereo unspecified), in that order: -11.3% (inactive) and 7.12%.
For `CCN(CC)CCNC(=O)c1ccc(NS(=O)(=O)c2ccc3c(c2)OCCO3)cc1`, in that order: -8.91% (inactive) and 1.15%.
As to `Cc1cc(Nc2ccccc2)n(C(=O)c2ccc(N)cc2)n1`, the inhibition runs as follows: under setting [1], -10.2% (inactive); (mutant strain inhibition) 32.9%.
The corresponding values for `Oc1c(CN2CCN(c3ccc(F)cc3)CC2)cc(Cl)c2cccnc12` are -1.47% (inactive) and -25%.
Take `CCc1cccc(C)c1NC(=S)N(CCCN1CCN(C)CC1)Cc1cccs1`: the inhibition by setting is: under setting [1], 4.55% (inactive); (mutant strain inhibition) 8.76%.
Take `CC(C)(C)NC(=O)C(=O)NN=C1CCCCCCC1`: the inhibition runs as follows: under setting [1], -0.12% (inactive); (mutant strain inhibition) 9.74%.
In the case of `O=C(C1CCCO1)N1CCN(C(=S)Nc2cccc(Cl)c2)CC1` (stereo unspecified), the inhibition reads like this: under setting [1], -4.05% (inactive); (mutant strain inhibition) 25.8%.
As for `Cc1ccc(NC2=C(Cl)C(=O)OC2OC(=O)c2ccccc2C)cc1` (stereo unspecified), the inhibition runs as follows: under setting [1], 72.2% (active); (mutant strain inhibition) 69%.
As for `c1ccc2c(NCC3CCCO3)nc(-c3ccncc3)nc2c1` (stereo unspecified), the inhibition by setting is: under setting [1], -20% (inactive); (mutant strain inhibition) -11%.
`Cc1noc(COc2ccccc2OCc2onc(C)c2Cl)c1Cl`: the inhibition reads like this: under setting [1], 64% (active); (mutant strain inhibition) 31.8%.
For `CC(C)(C)c1ccc(Oc2ccc(N)cc2)cc1`, in that order: 54.8% (inactive) and 38%.
The corresponding values for `CCOC(=O)c1ccc(NC(=S)Nc2cc(C)cc(C)n2)cc1` are 12.9% (inactive) and 22.8%.
Consider `Cc1ccc(-c2csc(N(Cc3ccco3)C(=O)c3cccs3)n2)cc1`, for which the inhibition by setting is: under setting [1], 67.6% (active); (mutant strain inhibition) 34.4%.
For `CCC(C(=O)OCC(=O)Nc1ccc(C(=O)Nc2ccc(OC)cc2)cc1)c1ccccc1` (stereo unspecified), in that order: 12.9% (inactive) and -13.4%.
The corresponding values for `CC(=O)Nc1ccc(-c2csc(NC=C3C(=O)OC(C)(C)OC3=O)n2)cc1` are -0.59% (inactive) and 17.6%.
The corresponding values for `COc1ccc(OC)c2c(N)c(C#N)c(C(F)(F)C(F)(F)F)nc12` are 61.3% (active) and -8.43%.
As for `Cc1ccccc1-c1n[nH]c(=S)n1C`, the inhibition under setting [1] is -5.68% (inactive) and the inhibition (mutant strain inhibition) was 4.36%.
On to `Cc1ccc(NC(=S)N(CCCN2CCCC2)Cc2cccn2Cc2ccc(Cl)cc2)cc1`, for which the inhibition under setting [1] was 83.8% (active) and the inhibition (mutant strain inhibition) was found to be 31.5%.
Consider `COc1ccc2c(c1)CCc1c(C(=O)N3CCc4ccccc4C3)noc1-2`, for which the inhibition under setting [1] was 73.9% (active) and the inhibition (mutant strain inhibition) was 68%.
For the compound `c1ccc(Nc2nc(-c3ccncc3)cs2)nc1`, the inhibition is, setting by setting: under setting [1], 23.8% (inactive); (mutant strain inhibition) 27.6%.
For `COc1cccc(NC(=S)NCc2ccccn2)c1`, in that order: -0.62% (inactive) and 6.49%.
For `O=C(COC(=O)c1ccncc1)c1ccccc1`, the inhibition was -12.9% (inactive) under setting [1] and 3% (mutant strain inhibition).
For `Cc1nn(-c2ccccc2)c(Cl)c1/C=C/C(=O)c1ccc(O)cc1`, in that order: -8.06% (inactive) and 3.09%.
The corresponding values for `COCCC(=O)Nc1ccc2c(c1)CN(C(=O)CCOC)CC2` are -15.9% (inactive) and -11.2%.
In the case of `Cc1ccccc1CSc1nnc(-c2ccccc2)c(=O)[nH]1`, the inhibition is, setting by setting: under setting [1], 12.9% (inactive); (mutant strain inhibition) -13.6%.
For `CC(C)c1nc(CNC(=O)CC2C(=O)NCCN2Cc2ccoc2)cs1` (stereo unspecified), in that order: 1.8% (inactive) and 0.76%.
Regarding `O=C(CSc1nnc(-c2cccs2)n1Cc1ccccc1)N1CCc2ccccc2C1`, the inhibition by setting is: under setting [1], 70.4% (active); (mutant strain inhibition) 40.2%.
`O=S(=O)(NCCOc1cccc2cccnc12)c1ccc(F)cc1`: the inhibition under setting [1] is 0.13% (inactive) and the inhibition (mutant strain inhibition) turned out to be 5.48%.
Turning to `Cc1ccc(NC(=O)CC2S/C(=N/N=C3\CCCc4ccccc43)NC2=O)cc1` (stereo unspecified), the inhibition runs as follows: under setting [1], 83.8% (active); (mutant strain inhibition) 33.5%.
For the compound `CCN1CCN(CCNC(=O)c2ccc(/C=C3/Sc4ccccc4N(Cc4cccc(C)c4)C3=O)cc2)CC1`, the inhibition under setting [1] was 83.7% (active) and the inhibition (mutant strain inhibition) is 59.2%.
The corresponding values for `COCCN(CCOC)S(=O)(=O)c1ccc(/C(O)=C(\C#N)c2nc3ccccc3[nH]2)cc1` are -0.78% (inactive) and -1.8%.
Take `O=c1cnnc(Nc2ccccc2F)[nH]1`: the inhibition by setting is: under setting [1], -19.8% (inactive); (mutant strain inhibition) -21.4%.
For `CCn1c(SCC(=O)c2ccc3ccccc3c2)nnc1-c1cccs1`, in that order: 16.5% (inactive) and -6.78%.
Regarding `[O-][n+]1c2c(nn1-c1ccc(Cl)c(Cl)c1)-c1nonc1CC2`, the inhibition under setting [1] was 38% (inactive) and the inhibition (mutant strain inhibition) amounted to 6.81%.
Take `CS(=O)(=O)N(CC(O)Cn1c2ccccc2c2ccccc21)c1cccc2ccccc12` (stereo unspecified): the inhibition under setting [1] is 31.9% (inactive) and the inhibition (mutant strain inhibition) was 7.33%.
Turning to `OCCC1CN(Cc2cccc(O)c2)CCN1CCc1ccccc1` (stereo unspecified), the inhibition is 9.78% (inactive) under setting [1] and 8.67% (mutant strain inhibition).
Regarding `CCCCN(CC(=O)NC(C)(C)C)C(=O)C(=O)Nc1ccc2c(c1)OCCO2`, the inhibition under setting [1] was -14.6% (inactive) and the inhibition (mutant strain inhibition) turned out to be 11%.
For `CCCCCC(=O)Nc1ccc(-c2cn3cccnc3n2)cc1`, in that order: 10.4% (inactive) and 10.5%.
The corresponding values for `CN(C)CCOc1ccc(Cl)cc1C(C)(C)C` are 27.8% (inactive) and 4.52%.
For the compound `O=C(C1CC1)N1CCN=C1SCc1ccc(Cl)cc1`, the inhibition is, setting by setting: under setting [1], 22.2% (inactive); (mutant strain inhibition) 20.3%.
For `COc1cccc(N2CCN(C(=O)Nc3ccc4c(c3)NC(=O)CO4)CC2)c1`, in that order: 43.7% (inactive) and 41.7%.
In the case of `CCCOc1ccc(C(=O)C(CCC(CNCC)C(=O)c2ccc(OCCC)cc2)CNCC)cc1` (stereo unspecified), the inhibition is, setting by setting: under setting [1], 72.9% (active); (mutant strain inhibition) 35.9%.
On to `CN(C)c1ccc(/C=N/Nc2cc(N3CCOCC3)nc(N3CCOCC3)n2)cc1`, for which the inhibition reads like this: under setting [1], 2.15% (inactive); (mutant strain inhibition) -1.62%.
Take `COc1cc(NS(=O)(=O)c2ccccc2)ccc1-n1nc(C)cc1C`: the inhibition was -33.7% (inactive) under setting [1] and 2.02% (mutant strain inhibition).
`O=C(Nc1ccccc1C(=O)O)c1cc(S(=O)(=O)N2CCCCC2)cs1`: the inhibition under setting [1] was 1.49% (inactive) and the inhibition (mutant strain inhibition) is -6%.
In the case of `COc1cc(NC(=S)N2CCCC(C)C2)c(OC)cc1Cl` (stereo unspecified), the inhibition reads like this: under setting [1], -3.52% (inactive); (mutant strain inhibition) 1.38%.
With `Cc1nnc(SCC(=O)NCc2ccccc2)s1`, the inhibition by setting is: under setting [1], 9.71% (inactive); (mutant strain inhibition) 1.45%.
For `COc1cc(/C=C/C(=O)OCC(=O)Nc2cccc(Oc3ccccc3)c2)ccc1O`, the inhibition by setting is: under setting [1], 68.3% (active); (mutant strain inhibition) 29%.
Turning to `O=C(Nc1cccc(O)c1)c1ccc(C(=O)c2ccccc2)o1`, the inhibition runs as follows: under setting [1], -18.9% (inactive); (mutant strain inhibition) 0.34%.
The corresponding values for `COc1ccc(/C=C/C(=O)N2CCCC2)cc1OC` are -13.6% (inactive) and -0.71%.
The corresponding values for `COc1cc(CNCCN(C)C)ccc1OCc1c(F)cccc1Cl` are -7.23% (inactive) and 10.9%.
Consider `NS(=O)(=O)c1ccc(CCNC(=O)c2ccc([N+](=O)[O-])cc2[N+](=O)[O-])cc1`, for which the inhibition under setting [1] is -6.04% (inactive) and the inhibition (mutant strain inhibition) was -5.86%.
As for `CS(=O)(=O)N(CC(=O)NC1CCCC1)Cc1ccc(F)cc1`, the inhibition is 1.23% (inactive) under setting [1] and -0.09% (mutant strain inhibition).
In the case of `CC(C)Oc1ccc(CCc2nnc(SCC(=O)O)n2-c2ccccc2)cc1`, the inhibition under setting [1] is -10.3% (inactive) and the inhibition (mutant strain inhibition) came to 10.7%.
For `CC1CCN(c2ccc([N+](=O)[O-])cc2C(N)=O)CC1`, in that order: 3.04% (inactive) and -16.1%.
The corresponding values for `O=C(Nc1ccccc1)c1nnsc1S(=O)(=O)c1ccc(Cl)cc1` are 98.5% (active) and 97.8%.
As to `Cc1cc(C)c(OCCN2CC(C)OC(C)C2)c(Br)c1` (stereo unspecified), the inhibition runs as follows: under setting [1], 21.8% (inactive); (mutant strain inhibition) 42.5%.
The corresponding values for `CCn1nccc1C(=O)Nc1ccc(S(=O)(=O)NC23CC4CC(CC(C4)C2)C3)cc1` are 64% (active) and -11.7%.
On to `CCN(CC)C(=O)Oc1ccc(OC(=O)N(CC)CC)cc1`, for which the inhibition runs as follows: under setting [1], -3.56% (inactive); (mutant strain inhibition) 8.46%.
The corresponding values for `CCOc1ccc(NC(=O)CCC(=O)N/N=C/c2ccc([N+](=O)[O-])s2)cc1` are 60.3% (active) and 17.2%.
With `COc1ccc(N2CCN(Cc3ccc(Br)s3)CC2)cc1`, the inhibition was 20.2% (inactive) under setting [1] and 14.9% (mutant strain inhibition).
As for `COc1cc(OC)cc(-c2nnc(N(C)C(=O)c3ccncc3)s2)c1`, the inhibition runs as follows: under setting [1], -11% (inactive); (mutant strain inhibition) -7.45%.
The corresponding values for `O=c1[nH]c(CN2CCOCC2)nc2scc(-c3ccccc3)c12` are 5.72% (inactive) and -6.95%.
The corresponding values for `O=C(C(=O)N1CCc2ccccc2C1)c1c[nH]c2ccccc12` are 12.7% (inactive) and -9.54%.
For `Cc1ccc(CN(Cc2cccnc2)C(=S)Nc2cc(Cl)ccc2C)cc1`, in that order: 65.8% (active) and 29.6%.
As to `COc1cccc(NC(=S)N(Cc2ccc(C)cc2)Cc2ccccn2)c1`, the inhibition was 4.22% (inactive) under setting [1] and 20.6% (mutant strain inhibition).
Consider `COc1ccccc1CSc1nc2ccccc2[nH]1`, for which the inhibition was -4.85% (inactive) under setting [1] and -2.06% (mutant strain inhibition).
For `COC(=O)c1sc2ncccc2c1OCc1ccc(Cl)cc1Cl`, in that order: 12.8% (inactive) and -2.97%.
For `CCN(CC)CCNc1nc(-c2ccc(OC(F)F)cc2)c(C)s1`, in that order: 14.9% (inactive) and -3.63%.
For the compound `COc1cccc(C2c3[nH]c4ccccc4c3CCN2Cc2cccc(C)n2)c1` (stereo unspecified), the inhibition was 40.2% (inactive) under setting [1] and 33.8% (mutant strain inhibition).
As to `Cc1onc(-c2ccccc2)c1C(=O)NNC(=S)NC(=O)c1ccc(F)cc1`, the inhibition by setting is: under setting [1], 14.1% (inactive); (mutant strain inhibition) -24.2%.
For `C=CCOc1c(CNn2cn[nH]c2=S)cccc1OC`, in that order: -4.69% (inactive) and -6.27%.
For `Cc1cccc(-n2nc3c(c2NC(=O)c2ccc(Br)o2)CSC3)c1C`, the inhibition by setting is: under setting [1], 8.72% (inactive); (mutant strain inhibition) 6.28%.
The corresponding values for `Oc1ccc(N2CCN(C(=S)NCc3ccccc3)CC2)cc1` are -2.43% (inactive) and 0.26%.
For the compound `COc1cccc(CNC(=O)Cc2csc(Nc3nc(=S)[nH]c4ccccc34)n2)c1`, the inhibition by setting is: under setting [1], 2.48% (inactive); (mutant strain inhibition) 7.91%.
For `CCOC(=O)c1cnc(-n2nc(C)cc2C)nc1-n1nc(C)cc1C`, in that order: -11.1% (inactive) and -5.08%.
The corresponding values for `CC(C)(C)NC(=O)c1ccc(Cn2cc(C(F)(F)F)ccc2=O)cc1` are 3.12% (inactive) and 11.4%.
Turning to `O=C(CCCNS(=O)(=O)c1cccc2nsnc12)NCCN1CCN(c2ccccc2F)CC1`, the inhibition reads like this: under setting [1], -5.33% (inactive); (mutant strain inhibition) 6.35%.
`CC12CCC(C(=O)N(c3cccc(Cl)c3)C1=O)C2(C)C` (stereo unspecified): the inhibition reads like this: under setting [1], 15.3% (inactive); (mutant strain inhibition) 1.52%.
The corresponding values for `CS(=O)(=O)N1CCc2cc(C(=O)Nc3ccccc3)ccc21` are -2.67% (inactive) and -18.5%.
On to `COc1ccc(NC(=O)Nc2ccc3nsnc3c2)cc1`, for which the inhibition runs as follows: under setting [1], 23.1% (inactive); (mutant strain inhibition) -36.8%.
The corresponding values for `Cc1nn(Cc2ccccc2)c(C)c1C(=O)NCCN1C(=O)S/C(=C\c2ccc(F)cc2)C1=O` are 0.77% (inactive) and 0.61%.
